tim10-1 inh: growth inhibitors of tim10-1 mutant yeast, primary screen, luminescence, uHTS; S. cerevisiae tim10-1 ts strain growth, BacTiter-Glo, 24 h; inhibition, % at 20 µM; 2.2% of 330,000 active;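 active = inhibition of at least 40%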;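 also: mutant grown at 25 °C; 0% = DMSO wells with yeast and 100% = wells holding no yeast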
NALP3 yeast inh: NALP3 inflammasome inhibitors in reconstituted yeast, primary screen, luminescence, uHTS | Yeast reconstituted NLRP3/ASC/caspase-1, beta-gal luminescence, 24 h | inhibition, % at 10 µM | 0.39% of 330,000 active | AID 2825, 2010;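 active = inhibition of 50% or more; inactive = inhibition below 50%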;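 also: plate controls were induced DMSO wells for no effect and uninduced yeast grown without galactose for full effect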
NALP1 inh: NALP1 inflammasome inhibitors in reconstituted yeast, colorimetric, S. cerevisiae, triplicate retest | S. cerevisiae NALP1/ASC/caspase-1 growth, X-gal OD620, 72 h | inhibition, % at 10 µM | 0.61% of 280,000 active; in the data active = inhibition mostly above about 24%, no sharp cut-off; inactive = mostly below about 32%
tim23-1 inh: growth inhibitors of tim23-1 mutant yeast, primary screen, luminescence, uHTS. 1.3% of 330,000 active. AID 463212, 2010. inhibition, % at 20 µM. S. cerevisiae tim23-1 growth, BacTiter-Glo luminescence, 24 h;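 active = growth inhibition of the mutant yeast at or above 50%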;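 also: temperature-sensitive mutant grown at 25 °C; plate controls were DMSO-treated mutant yeast for no effect and medium wells lacking yeast for full effect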
TIM10 inh: growth inhibitors of isogenic TIM10 control yeast, primary screen, counter-screen for tim10-1 yeast inhibitor project, luminescence, uHTS; S. cerevisiae TIM10 strain growth, BacTiter-Glo luminescence, 24 h; 1.4% of 330,000 active; inhibition, % at 10 µM; AID 463195, 2010;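 active = inhibition of 40% or more at the single tested concentration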;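 also: wild-type TIM10 isogenic control strain grown at permissive 25 °C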
tim23-1 conf: tim23-1 mutant yeast growth inhibitors, confirmation, luminescence, single concentration | S. cerevisiae tim23-1 growth, BacTiter-Glo luminescence, 24 h | 83% of 4,400 active | inhibition, % at 20 µM | shares compounds with tim23-1 inh;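 active = inhibition above about 39% in either of two replicate wells at 20 µM, limit read from the data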;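 also: temperature-sensitive tim23-1 mutant grown at 25 °C; 0% = DMSO wells with yeast and 100% = medium wells without yeast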
Starred values were filed as active, the others as inactive; . = not tested or not shown. Sampled rows, rich in hits. Any-hit rate of the full collection: about 4%.

SMILES	tim10-1 inh	NALP3 yeast inh	NALP1 inh	tim23-1 inh	TIM10 inh	tim23-1 conf
CCCCCC(=O)c1ccc(O)cc1O	25	11	2	54*	33	47*
Cc1ccc(C)c(Nc2nc(-c3cccnc3)cs2)c1	19	22	7	50*	19	15
Cc1nc2cc(C(=O)OCC(=O)Nc3cccc(Cl)c3)ccc2n1-c1ccccc1	12	-1	32	53*	16	30
Cc1c(NCc2cc(Cl)cc(Cl)c2O)c(=O)n(-c2ccccc2)n1C	35	17	-2	55*	36	38
O=C(CN1CCN(Cc2ccccc2Cl)CC1)N/N=C/c1ccco1	-19	27	20	-18	-4	.
OCCN(Cc1ccccc1)c1ncnc2sccc12	1	37	6	7	-14	.
Cc1cc(N2CCCCCC2)n2nc(C)c(-c3ccccc3)c2n1	30	21	7	57*	38	51*
CCC(=O)N1CCN(c2ccccc2NC(=O)c2ccc([N+](=O)[O-])o2)CC1	24	35	8	42	35	.
COc1cccc(CNn2c(-c3cccc(C)c3)nc3ccccc3c2=O)c1O	28	0	2	57*	20	45*
O=C(CC12CC3CC(CC(C3)C1)C2)N/N=C/c1ccc([N+](=O)[O-])o1	38	16	42	57*	36	37
COc1cccc(C(=O)Oc2cc3c4c(c2)C(C)=CC(C)(C)N4C(=O)C3=O)c1	28	4	-6	63*	29	70*
Cn1c(-c2sc3ccccc3c2Cl)n[nH]c1=S	27	18	11	52*	29	44*
CCN1CCN(CCCNC(=O)c2cc3cc4ccc(OC)cc4nc3o2)CC1	16	5	30	39	11	.
CCc1ccccc1NC(=O)CNC(=O)c1cc(C2CC2)nn1-c1ccccc1	17	15	.	26	-7	.
O=C(/C=C/c1ccco1)NC(=S)Nc1ccccc1	21	18	24	54*	5	29
Cc1ccc(S(=O)(=O)N[C@@H](Cc2ccccc2)C(=O)CCl)cc1	39	-28	50	69*	34	48*
CS(=O)(=O)c1ccccc1-c1nc(-c2ccc([N+](=O)[O-])cc2)no1	13	4	-49	12	15	.
C#CCOCCOCCOCCNc1nc(N2CCN(C(=O)CCCCCCCCCCNC(=O)Cn3cc(C[C@@H](C)O)nn3)CC2)nc(N2CCN(C(=O)CCCCCCCCCCNC(=O)[C@H](CCCCN)n3cc(C[C@@H](C)CC)nn3)CC2)n1	34	30	.	54*	7	56*
COc1cc2c3c(c1)C(C)CC(C)(C)N3C(=O)C2=O (stereo not drawn)	32	8	-6	51*	-2	63*
Cc1nc(NCCc2ccccc2)c2oc3ccccc3c2n1	30	7	20	61*	24	41*
CCn1c(SCC(=O)Nc2oc(C)c3c(C)n[nH]c(=O)c23)nc2sc(C)c(C)c2c1=O	30	5	.	55*	29	8
C[C@H]1COC2=C1C(=O)C(=O)c1c2ccc2c1CCCC2(C)C	.	.	-1	.	.	.
Cn1c(SCC(=O)NNC(=O)c2ccccc2)nnc1C1CC1	13	18	16	-1	0	.
Cc1ccc(/C=N/n2c(-c3ccccc3)n[nH]c2=S)cc1	-4	41	1	11	-9	.
O=C1CC(N2CCN(Cc3ccc4c(c3)OCO4)CC2)C(=O)N1CCc1ccccc1 (stereo not drawn)	15	28	9	-6	0	.
SMILES	tim10-1 inh	NALP3 yeast inh	NALP1 inh	tim23-1 inh	TIM10 inh	tim23-1 conf
CCc1cccc(NC(=O)CCCn2c(=O)[nH]c3ccsc3c2=O)c1	6	6	12	1	-17	.
CC(C)(C)C(=O)Oc1cc(N)n(S(=O)(=O)c2ccccc2)n1	26	14	.	5	5	.
CCOc1ccccc1/C=C(\C#N)C(=O)NC1CC1	28	-1	.	55*	39	52*
CCOc1ccccc1Nc1nc(-c2sc(NC(=O)c3ccco3)nc2C)cs1	17	17	-10	31	1	.
O=C(CCNc1cccc(F)c1)c1cccc([N+](=O)[O-])c1	35	1	-5	19	-1	.
Cc1ccc(NC(=O)Cn2nnc(C(=O)NCc3ccc(Cl)cc3)c2N)cc1F	18	4	-1	-7	5	.
CC1Oc2cc3oc4c(O)c(O)ccc4c(=O)c3c(O)c2C1(C)C (stereo not drawn)	34	11	.	69*	17	70*
